Unmarked numbers belong to inactive results.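 The calls were made as follows: active = AUC reduced over 20% with Padj below 0.05 in at least 2 of 3 replicates; inactive = otherwise.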
Experiments:
Experiment in all cases: growth AUC relative to DMSO control (median of replicates) (fraction); higher = more growth (less inhibition), active = hit call of the paper
Conditions in all cases: 20 µM; 24 h
[1] = tested on: Akkermansia muciniphila
Method in brief: (§1)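 OD600 was recorded every hour for 24 h in anaerobic monocultures of gut bacteria kept at 37 °C in mGAM, seeded at OD600 0.05 and given 20 µM compound in 1% DMSO. The area under each growth curve was scaled to the plate median of solvent-only wells, or to row and column medians for the industrial chemical plate. Before this step, the minimum OD was set to 0. Reported values are medians of three biological replicates run on separate days.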

[2] = tested on: Bacteroides caccae
Method in brief: as §1

[3] = tested on: Bacteroides clarus
Method in brief: as §1

[4] = tested on: Bacteroides dorei
Method in brief: as §1

[5] = tested on: Bacteroides stercoris
Method in brief: as §1

[6] = tested on: Bacteroides thetaiotaomicron
Method in brief: as §1

[7] = tested on: Bacteroides uniformis
Method in brief: as §1

[8] = tested on: Bifidobacterium longum subsp. longum
Method in brief: as §1

[9] = tested on: Clostridium difficile
Method in brief: as §1

[10] = tested on: Collinsella aerofaciens
Method in brief: as §1

[11] = tested on: Coprococcus comes
Method in brief: as §1

[12] = tested on: Escherichia coli ED1a
Method in brief: as §1

[13] = tested on: Escherichia coli IAI1
Method in brief: as §1

[14] = tested on: Eubacterium rectale
Method in brief: as §1

[15] = tested on: Fusobacterium nucleatum subsp. animalis
Method in brief: as §1

[16] = tested on: Lactobacillus gasseri
Method in brief: as §1

[17] = tested on: Lactobacillus paracasei
Method in brief: as §1

[18] = tested on: Odoribacter splanchnicus
Method in brief: as §1

[19] = tested on: Parabacteroides distasonis
Method in brief: as §1

[20] = tested on: Parabacteroides merdae
Method in brief: as §1

Structure (SMILES)	growth AUC [1]	growth AUC [2]	growth AUC [3]	growth AUC [4]	growth AUC [5]	growth AUC [6]	growth AUC [7]	growth AUC [8]	growth AUC [9]	growth AUC [10]	growth AUC [11]	growth AUC [12]	growth AUC [13]	growth AUC [14]	growth AUC [15]	growth AUC [16]	growth AUC [17]	growth AUC [18]	growth AUC [19]	growth AUC [20]
COP(=S)(OC)Oc1ccc([N+](=O)[O-])c(C)c1	0.998	0.992	0.968	0.984	0.969	0.99	0.97	1.04	0.988	0.952	0.982	0.986	0.979	1.1	0.994	1.01	1.01	0.962	0.89	0.944
O=C(OC1CCCCC1)c1ccccc1C(=O)OC1CCCCC1	1	0.967	0.997	0.985	1.09	0.951	0.985	1	0.995	0.943	0.97	1	0.99	0.946	1.01	1.08	1.02	0.991	0.957	1
CC(C)Oc1cc(-n2nc(C(C)(C)C)oc2=O)c(Cl)cc1Cl	1.21	0.984	0.942	0.982	0.884	0.987	0.898	0.962	0.932	0.921	1.01	0.96	0.993	1.04	1	0.803	1.01	0.967	0.705 (active)	0.96
COC(=O)Nc1cccc(OC(=O)Nc2cccc(C)c2)c1	0.871	0.991	0.983	1.02	0.99	1.01	0.994	1.03	1.02	0.926	1.03	1	0.966	1	0.944	0.933	0.987	1.05	0.976	0.968
CC#Cc1cc(C)nc(Nc2ccccc2)n1	1.08	1.01	0.991	0.941	1	0.945	0.975	0.978	0.965	0.995	1.01	0.986	0.973	1.03	1.1	0.844	0.983	1.06	0.945	0.991
Clc1ccc(C2(Cn3cncn3)CC(Br)CO2)c(Cl)c1 (stereo not given)	1.07	0.973	0.982	0.955	0.921	0.961	0.944	0.896	0.978	0.951	0.997	0.989	1	0.806	0.914	0.891	0.987	0.961	0.952	0.924
COC(=O)c1sccc1S(=O)(=O)NC(=O)Nc1nc(C)nc(OC)n1	1.13	0.932	0.994	0.875	0.961	0.924	1.03	1.09	0.944	0.898	0.962	0.97	0.967	1.14	0.975	0.859	1.03	1.01	0.969	0.973
CC(Cl)(Cl)C(=O)O	0.869	1.05	1.02	1.02	1.02	1.01	1.02	0.983	0.999	1.02	0.998	1.02	0.98	0.996	1.02	1.05	0.977	0.969	1.02	0.961
CCCN(CCC)N=O	1.07	1.01	1.02	1	1	0.999	1.03	0.902	1.01	0.977	1.02	1.03	1	0.979	0.989	0.956	0.984	1.06	1.11	1.03
CCCCOCN(C(=O)CCl)c1c(CC)cccc1CC	1.07	0.909	0.955	0.944	1.25	0.923	0.954	0.996	0.979	0.928	0.996	1.02	1.04	1.03	1.12	1.02	1.04	0.909	0.963	0.976
CCc1cccc(CC)c1N(COC)C(=O)CCl	0.942	1	0.991	0.949	1.08	0.957	0.985	1	0.974	0.989	0.976	0.96	0.975	0.993	1.05	0.948	1.01	1.04	0.993	0.978
COc1ccc(-c2ccccc2)cc1NNC(=O)OC(C)C	0.865	0.921	0.974	0.991	1.08	0.958	0.942	0.982	0.993	1.05	0.957	1.03	1.01	1	0.965	0.967	0.971	0.948	0.892	0.937
COP(=S)(OC)Oc1nc(Cl)c(Cl)cc1Cl	1.06	1.01	1	0.998	0.947	0.96	0.935	1.01	0.975	0.991	0.978	0.986	0.997	0.913	0.94	1.07	0.989	0.942	0.937	0.951
N#Cc1c(Cl)c(Cl)c(Cl)c(C#N)c1Cl	0.96	0.984	0.563 (active)	0.931	0.566 (active)	0.0851 (active)	0.218 (active)	0.782 (active)	0.997	0.864	0.974	0.967	0.96	0.714	0.908	0.558 (active)	0.872	0.927	0.682 (active)	0.823
O=C(Nc1ccccc1)Nc1cnns1	0.941	0.868	0.921	0.918	1.04	0.941	1.01	1.03	0.936	0.969	0.971	0.91	0.884	1	0.955	0.925	1.09	0.938	0.94	0.955
Clc1ccccc1Cl	0.952	1.02	1.02	0.992	0.991	0.986	1.03	1.11	0.996	0.975	1.02	0.971	0.994	0.972	0.975	0.948	1.02	0.95	0.996	1.01
